High-throughput results (PubChem)
An excerpt weighted towards active compounds, which were near 3.5% of everything screened.
GPR151 activ – activators of human GPR151, primary screen, cell-based, PathHunter beta-arrestin, luminescence | G-protein coupled receptor 151 (Homo sapiens), Q8TDV0 | PathHunter beta-arrestin GPR151 cells | activation, % at 11.2 µM | hit rate 1% among 650,000 | AID 1508602, 2020; in the data active = activation above about 4.9%;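 also: 0% = median of compound wells and 100% = cells with positive control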
TEAD-YAP block – TEAD-YAP interaction inhibition, primary screen, TEAD-YAP interaction inhibitor project, luminescence, HEK-TIYL cells; TEAD-Gal4/YAP UAS-luciferase luminescence; inhibition, % at 9.12 µM; hit rate 1.4% among 640,000; AID 1259422, 2018; in the data active = inhibition above about 32%;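 also: 0% = median of test compound wells and 100% = reference inhibitor wells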
FBW7 activator – FBW7 E3 ligase activators, primary screen, biochemical, AlphaScreen, human; AID 1259310, 2017; normalized activity (activation), % at 26.1 µM; F-box/WD repeat-containing protein 7 (Homo sapiens), Q969H0; hit rate 0.13% among 650,000; AlphaScreen FBW7–phospho-cyclin E peptide binding, activator screen; in the data active = normalized activity above about 1.9%;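 also: purified mutant Fbw7 with reduced substrate affinity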
MITF inh – MITF inhibitors, primary screen, biochemical, AlphaScreen, human; AID 1259374, 2018; hit rate 0.91% among 650,000; AlphaScreen MITF homodimerization, bead proximity signal; inhibition, % at 2.6 µM; Microphthalmia-associated transcription factor (Homo sapiens), O75030; in the data active = inhibition above about 50%;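 also: 0% = vehicle wells with protein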
MITF inh conf – MITF inhibitors, retest of hits, confirmation, biochemical, AlphaScreen, triplicate; hit rate 16% among 4,700; inhibition, % at 2.6 µM; AID 1259372, 2018; AlphaScreen MITF homodimerization, biotin/His-MITF beads; shares compounds with MITF inh;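 active = inhibition above a cutoff derived from the DMSO control wells, cut at about 28% in these data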;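 also: 0% = MITF dimer wells with DMSO only; inhibitors lower the bead chemiluminescence by keeping MITF from dimerizing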
AlphaScreen DR – AlphaScreen optical interference compounds, dose response, counter-screen, biochemical, HTS. AlphaScreen optical interference counterscreen, cell-free. shares compounds with MITF inh. hit rate 6% among 480. IC50, µM; call rule not given here
AS interf ctr – AlphaScreen optical interference compounds, counter-screen for MITF inhibitor project, biochemical, triplicate | shares compounds with MITF inh | inhibition, % at 2.6 µM | hit rate 7.6% among 4,700 | LysRS AlphaScreen counterscreen, signal interference | AID 1259376, 2018;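 active = inhibition above a cutoff derived from the DMSO control wells, cut at about 30% in these data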
Numbers without * were called inactive; . = no result shown.

SMILES	GPR151 activ	TEAD-YAP block	FBW7 activator	MITF inh	MITF inh conf	AS interf ctr	others
CCc1ccccc1OCCOCCN1CCN(C)CC1	-2	3	0	58*	2	0
Cc1cc(OCCCN2CCN(C)CC2)cc(C(C)C)c1	0	-1	0	70*	11	23
COCCCNCCOc1c(C)cccc1C(C)(C)C	-1	-14	0	81*	13	10
Cc1cc(C(=O)NNC(=S)NCC2CCCO2)no1 (stereo not drawn)	0	0	0	5	.	.
O=C(CCc1nnc(Cc2ccc(-c3ccccc3)cc2)o1)N1CCCCO1	2	2	1	4	.	.
CC(C)=C1C2CC2C2C(C(=O)O)C12 (stereo not drawn)	-1	15	0	60*	-3	5
CC(C)NC(=O)C1CCN(Cc2ccccc2Cl)CC1	0	4	0	54*	-10	-6
CCOC(=O)NC(Nc1sc2c(c1C(=O)OC)CCCCC2)(C(F)(F)F)C(F)(F)F	0	3	0	-1	.	.
CCOc1cccc(C(=O)Nc2cc(-c3nc4cc(C)ccc4o3)ccc2C)c1	0	9	1	10	.	.
COc1ccc(CCNCC(=O)Nc2ccccc2N2CCOCC2)cc1	1	-6	0	60*	10	12
CCOc1cc(CN2CCN(Cc3c[nH]c4ccccc34)CC2)ccc1OC	1	15	0	60*	-8	0
Cc1ccccc1CN1CCN(C2CCCCCC2)CC1	0	2	0	69*	-8	2
CC(=O)Nc1cc(-c2ccc(Cl)cc2)nn1-c1ccccc1	1	-4	0	81*	-3	-5
Cc1ccc(C)c(NS(=O)(=O)c2ccc3c(c2)C(=NO)c2cc(S(=O)(=O)Nc4cc(C)ccc4C)ccc2-3)c1	2	-14	0	-1	.	.
O=C1c2ccc([N+](=O)[O-])cc2C(=O)N1c1cc(Br)c(O)c(Br)c1	0	6	0	69*	75*	-30	AlphaScreen DR=>6.5
O=c1c2ccccc2c(-c2ccccc2)nn1-c1ccc(C(F)(F)F)cn1	-1	-7	0	-4	.	.
CCOC(=O)C1CCCCN1Cc1ccccc1C(F)(F)F (stereo not drawn)	0	-9	0	53*	-3	6
Cc1sc2ncn(CC(=O)NCC(=O)N3CCN(c4ccc(F)cc4)CC3)c(=O)c2c1C	3	2	0	68*	2	4
Cc1noc(C)c1NC(=O)N1CCC2(CC1)NCCc1c2[nH]c2ccc(Cl)cc12	-1	-5	0	14	.	.
O=C(O)c1ccc(-c2cnc3ccc(NCCCO)nn23)cc1	0	0	0	12	.	.
CCOc1ccc(CN2CCN(Cc3ccc(OCC)cc3)CC2)cc1	1	9	0	51*	-1	-4
Cc1ccc(OCCCN2CCNCC2)c(Br)c1	-1	-17	0	69*	8	-3
CC1(C)Cc2cccc(OCc3ccc(C(=O)NCc4ccncc4)cc3)c2O1	2	15	0	59*	-11	2
Cc1cccc(Nc2c([N+](=O)[O-])cc([N+](=O)[O-])c3nonc23)c1	0	-14	0	56*	-5	6
O=C1c2cccc([N+](=O)[O-])c2C(=O)N1C1CCCCCCC1	-1	15	0	17	.	.
SMILES	GPR151 activ	TEAD-YAP block	FBW7 activator	MITF inh	MITF inh conf	AS interf ctr	others
CC(C)(C)c1ccc(OCCCN2CCNCC2)cc1	2	-3	0	29	.	.
O=C(NCCOC(=O)C1CCCCC1)c1ccc([N+](=O)[O-])cc1	1	8	0	4	.	.
CN(C)c1ccc(C(=O)n2nnc3ccccc32)cc1	0	0	0	61*	2	9
Cn1ccc(C(=O)NCC2Cc3cc(-c4cnccn4)cc(Cl)c3O2)n1 (stereo not drawn)	1	-1	0	18	.	.
CCn1c(/C(C#N)=C/c2c(F)cccc2Cl)nc2ccccc21	0	-1	0	4	.	.
CC(=O)N[C@H]1[C@H](Oc2ccccc2C(=O)NCc2ccccc2)O[C@H](COC(C)=O)[C@@H](OC(C)=O)[C@@H]1OC(C)=O	0	-2	0	-1	.	.
O=C(c1cccnc1)N1CCN(Cc2ccncc2)CC1	-2	14	0	86*	7	15
CCn1c(SCC(N)=O)nc2ccc(I)cc2c1=O	0	-4	0	8	.	.
Cc1ccc(NC(=O)CN2CCC(C(=O)NC3CC3)CC2)cc1	-1	0	0	112*	0	-8
CCN1CCN(CC(=O)Nc2ccc(N3CCCCC3)cc2)CC1	1	-1	0	81*	-8	-3
CC(C)c1ccc(/C=C/C(=O)Nc2nn[nH]n2)cc1	1	-21	1	52*	9	13
Cc1cccc(NCc2cccc([N+](=O)[O-])c2)c1	0	-3	0	69*	-4	-4
c1ccc(CN2CCN(C3CCCC3)CC2)nc1	-1	-9	0	74*	11	10
CC(=O)N1CCC2(CC1)OC(=O)C(C)=C2C(=O)O	2	3	0	8	.	.
Nc1nc(Nc2ccccc2)cc(Nc2ccc(N3CCOCC3)cc2)n1	-2	15	0	5	.	.
C=CCn1c(SCC(=O)Nc2cccc([N+](=O)[O-])c2)nnc1-c1ccccc1O	1	31	0	-8	.	.
NCC1OC(=O)C(Oc2ccccc2)=C1Br (stereo not drawn)	0	15	-1	59*	77*	-18	AlphaScreen DR=>6.5
COc1cc(/C=C2\N=C(c3ccc(F)cc3)OC2=O)ccc1OCc1ccccc1Cl	1	-2	0	73*	2	16
CC(C)(C)c1csc(CN2CCN(CC(=O)Nc3ccc4c(c3)OCO4)CC2)n1	-1	9	-1	79*	2	3
CN(C)CCCOc1ccccc1-c1ccccc1	0	6	0	53*	-11	-4
Cn1c(-c2ccc(F)cc2)cnc1NCc1cccc([N+](=O)[O-])c1	0	-2	0	59*	-4	-5
Cc1ccc(/C=C2/CN(C)C/C(=C/c3ccc(C)o3)C2=O)o1	0	2	0	0	.	.
CC1(CCc2ccc(OC(F)F)cc2)NC(=O)NC1=O (stereo not drawn)	0	-5	0	-3	.	.
CCCN(C(=O)c1ccccc1)c1c(C)n(C)n(-c2ccccc2)c1=O	-1	-15	0	-19	.	.
